The record followed here is PubChem BioAssay AID1445 (SRMLSC, 2008).

Hit rate of the full screen: of about 220,000 compounds, about 910 (0.41%) were called active.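 Rule for the calls: active = primary inhibition above the hit cutoff, then over 50% inhibition at one or more dose response concentrations (cut at about 23% in these data, passing the limit was not always enough); inconclusive = conflicting primary data, or primary hits not chosen for dose response; inactive = low primary inhibition, or under 50% at every dose.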 For the sample, actives were picked, then their nearest neighbours and some compounds at random. Results with a measured potency or affinity are listed apart.

The inhibition is the drop in the measured response relative to a control, in per cent.

This experiment deals with Aminopeptidase N (Plasmodium falciparum (isolate 3D7)) (UniProt O96935). Description: P. falciparum M1AAP inhibitors, biochemical, fluorogenic H-Leu-NHMec substrate, 1536-well (AID 1445).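 Note: plate controls were DMSO full reaction for no effect and no enzyme background for full effect.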 The conditions noted are these: recombinant M1AAP, H-Leu-NHMec fluorogenic kinetic assay; at 30 µM, stronger effect = higher value unless noted.
Sequence of Aminopeptidase N (Plasmodium falciparum (isolate 3D7)) (O96935 whole entry, looked up): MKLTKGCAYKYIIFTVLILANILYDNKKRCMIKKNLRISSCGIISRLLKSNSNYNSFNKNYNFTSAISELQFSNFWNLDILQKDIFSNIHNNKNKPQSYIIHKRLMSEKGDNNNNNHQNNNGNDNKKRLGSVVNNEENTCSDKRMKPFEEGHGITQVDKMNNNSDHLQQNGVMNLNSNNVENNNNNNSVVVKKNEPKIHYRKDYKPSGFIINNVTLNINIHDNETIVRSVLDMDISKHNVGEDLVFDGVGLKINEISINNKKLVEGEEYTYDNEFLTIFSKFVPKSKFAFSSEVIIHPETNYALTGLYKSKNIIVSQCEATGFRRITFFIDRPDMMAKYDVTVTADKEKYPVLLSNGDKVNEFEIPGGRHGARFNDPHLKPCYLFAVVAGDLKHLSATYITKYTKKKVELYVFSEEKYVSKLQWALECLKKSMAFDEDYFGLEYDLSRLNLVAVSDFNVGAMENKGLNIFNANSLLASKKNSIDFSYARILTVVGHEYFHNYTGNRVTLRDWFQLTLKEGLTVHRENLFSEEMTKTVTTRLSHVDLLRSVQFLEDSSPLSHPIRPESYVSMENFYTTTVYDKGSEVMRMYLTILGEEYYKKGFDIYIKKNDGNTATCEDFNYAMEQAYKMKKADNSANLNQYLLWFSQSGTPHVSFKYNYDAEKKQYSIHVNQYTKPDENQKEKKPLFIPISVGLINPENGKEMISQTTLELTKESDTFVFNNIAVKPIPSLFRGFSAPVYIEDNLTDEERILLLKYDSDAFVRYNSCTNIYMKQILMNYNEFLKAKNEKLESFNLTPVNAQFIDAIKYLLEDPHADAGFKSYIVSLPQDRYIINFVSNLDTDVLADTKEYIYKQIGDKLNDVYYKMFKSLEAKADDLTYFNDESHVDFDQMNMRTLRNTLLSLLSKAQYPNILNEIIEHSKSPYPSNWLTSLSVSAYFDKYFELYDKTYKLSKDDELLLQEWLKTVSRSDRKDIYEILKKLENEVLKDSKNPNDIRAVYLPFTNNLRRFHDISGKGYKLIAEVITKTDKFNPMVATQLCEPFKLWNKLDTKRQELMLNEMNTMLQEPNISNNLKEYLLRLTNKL
As for `Cc1ccc(-c2noc(CN(C(=O)C(c3ccccc3)c3ccccc3)C(C)C)n2)cc1`, the inhibition was 5.44% (inactive).
With `O=C(CNC(=O)c1cccc(Br)c1)N/N=C/c1cc(Br)cc(Br)c1O` the figure was 0.13% (inactive).
Consider `CC(=O)Nc1cc2c(cc1[N+](=O)[O-])OCCO2`, for which the inhibition was 6.17% (inactive).
Consider `COc1cc(CNc2ccc(O)cc2)cc(Br)c1OCc1ccccc1F`, for which the inhibition is 7.46% (inactive).
In the case of `COC(=O)Cc1c(C)c2ccc(OC(C)C)cc2oc1=O`, the inhibition was 4.34% (inactive).
On to `CC(=O)Nc1ccc(S(=O)(=O)NNC2=NS(=O)(=O)c3ccccc32)cc1`, for which the inhibition is 5.01% (inactive).
With `O=C(Cn1nc(Cl)nc1Cl)Nc1ccccc1`, the inhibition is 0.91% (inactive).
`O=C1NCC(COCc2ccco2)O1` (configuration not stated): the inhibition is -4.49% (inactive).
Turning to `C[C@H](NC(=O)c1nc[nH]c1C(=O)N[C@@H](Cc1ccccc1)C(=O)OC(C)(C)C)c1ccccc1`, the inhibition is -12.4% (inactive).
For `CCCCOc1ccc(C(=O)O)cc1`, the inhibition was 9.1% (inactive).
In the case of `CN(CC(=O)Nc1ccccc1C(=O)N1CCCC1)S(=O)(=O)c1ccc(Br)cc1` it was -0.21% (inactive); in that of `COc1ccccc1/C=C/C(=O)NCC(=O)N/N=C/c1cc(Br)ccc1OC`, 22.4% (inactive); in that of `COC(=O)c1c(C(=O)OC)c(-c2cccc(Cl)c2)n2c1CS(=O)C2` (configuration not stated), 12.7% (inactive).
With `O=C1NCCN(Cc2cccc(Oc3ccccc3)c2)C1CC(=O)N1CCCCO1` (configuration not stated) the figure was 1.7% (inactive).
With `O=C(CSc1nnc(CCc2nc3ccccc3[nH]2)n1-c1ccccc1)NCc1ccccc1` the figure was -1.21% (inactive); with `O=C(CCn1c(=O)oc2ccccc21)Nc1ccc2c(c1)OCCO2`, -5.19% (inactive); with `O=C(NCCOc1ccccc1F)c1cc(F)c(F)cc1Cl`, 3.2% (inactive).
As to `O=C(Nc1ccc2nn(-c3ccccc3)nc2c1)c1cccs1`, the inhibition is -15.1% (inactive).
For the compound `Cc1cc(S(=O)(=O)Nc2cccc(Cl)c2)c(C)s1`, the inhibition was 7.05% (inactive).
On to `CC(C)C(=O)N(c1ccc2oc(=O)sc2c1)S(=O)(=O)c1cccs1`, for which the inhibition is 6.95% (inactive).
With `Cn1c(=O)c2nc(Cl)c(-c3ccccc3)nc2n(C)c1=O`, the inhibition is 4.55% (inactive).
For `Cc1ccc(C(=O)Oc2cc(N)n(S(=O)(=O)c3ccc(C)cc3)n2)cc1`, the inhibition was -3.58% (inactive).
On to `O=C(CN1c2ccccc2Sc2ccccc21)NNC(=O)Nc1ccc(Cl)c(Cl)c1`, for which the inhibition is 0.08% (inactive).
On to `CN(c1ccccc1C(=O)Nc1ccc(F)c(F)c1)S(C)(=O)=O`, for which the inhibition is 0.14% (inactive).
With `COc1ccc(NC(=O)c2oc3ccccc3c2NC(=O)C(C)(C)C)cc1`, the inhibition was 6.73% (inactive).
Take `COc1cccc(/C=C(/C#N)c2ccc(Cl)cc2)c1OCc1cccc(C(=O)O)c1`: the inhibition is 13.3% (inactive).
In the case of `Cc1cccc2cc(CN(C(=O)c3cnccn3)C3CCCCC3)c(Cl)nc12` it was 5.74% (inactive); in that of `O=c1cc(-c2ccccc2Cl)oc2c(NS(=O)(=O)c3ccccc3C(F)(F)F)ccc(O)c12`, 10.4% (inactive).
With `CCCN1C(=O)/C(=C/c2c(NCCCOC(C)C)nc3c(C)cccn3c2=O)SC1=S` the figure was -6.67% (inactive); with `CC(C)Cc1nc2oc3c(=O)[nH]cnc3c2c2c1CCCC2`, -0.28% (inactive).
Turning to `CCCCc1[nH]c(=O)c(C#N)c2c1CSC(C)(C)C2`, the inhibition was 23.7% (active).
With `CCN(CC)CC(C)CNC(=O)CN1C(=O)CSc2ccc(S(=O)(=O)N3CCOCC3)cc21` (configuration not stated), the inhibition is 8.54% (inactive).
In the case of `CCC(C)NC(=O)CSc1nc2ccsc2c(=O)n1NC(=O)c1ccccc1` (configuration not stated), the inhibition is 15.2% (inactive).
As for `Cc1nc2ccc(Cl)cc2c(-c2ccccc2)c1CC(=O)O`, the inhibition is 14.4% (inactive).
With `CC/C(=C\C1CCCCC1)C(NP(=O)(c1ccccc1)c1ccccc1)c1ccccc1` (configuration not stated), the inhibition was 5.64% (inactive).
With `CC1=C(C(=O)N2CCN(c3cc(C)ccc3C)CC2)C2(CCC(C)CC2)OC1=O` (configuration not stated) the figure was 0.75% (inactive); with `COc1ccc(NC(=O)C2CCN(S(=O)(=O)c3cccc4cccnc34)CC2)cc1OC`, 2.6% (inactive); with `O=C(Cn1nnc2ccccc2c1=O)NCC1CCC(C(=O)O)CC1` (configuration not stated), 0.69% (inactive).
With `COc1ccc([N+](=O)[O-])cc1NS(=O)(=O)c1ccccc1` the figure was 6.84% (inactive).
Take `Cc1oc2c(CN3CCCC3)c(O)ccc2c(=O)c1-c1ccc(Br)cc1`: the inhibition is 17.5% (inactive).
Take `CCOC(=O)C1=C(O)/C(=C/c2ccc(-c3ccccc3C(=O)O)o2)SC1=Nc1ccc(OC)cc1`: the inhibition was 26.2% (active).
For the compound `O=c1oc2c(CN3CCOCC3)c(O)ccc2c2ccccc12`, the inhibition was 3.91% (inactive).
With `CC(C)c1ccc(-c2nnc(N)s2)cc1` the figure was -1.69% (inactive).
For the compound `COc1cc(C(=O)OCC(=O)NCc2ccco2)cc(OC)c1OC`, the inhibition was 7.63% (inactive).
For the compound `Cc1oc(S(=O)(=O)N(C)C)cc1C(=O)Nc1ccc(F)cc1`, the inhibition is 0.82% (inactive).
In the case of `COCCCNC(=O)c1cc2c(=O)n3cccc(C)c3nc2n(C(C)C)c1=N`, the inhibition is 21.8% (inactive).
Consider `COc1cc(C(N)=O)cc(Br)c1OC`, for which the inhibition is 23.4% (active).
For `O=C1CC(c2cccs2)c2ccc3ccccc3c2N1` (configuration not stated), the inhibition was 0.72% (inactive).
In the case of `COc1ccc(C(=O)NC2CCN(C(=S)NCc3ccco3)CC2)cc1` it was 4.73% (inactive); in that of `COc1ccc(NC(=O)CSc2ncn[nH]2)c([N+](=O)[O-])c1`, -0.25% (inactive); in that of `Nc1ccc(-c2ccc(C(=O)O)s2)cn1`, 28.6% (inactive).
In the case of `CCOC(=O)Cc1csc(NC(=O)CC(C)(C)CC(=O)O)n1` it was -4.17% (inactive); in that of `Cc1occc1-c1nnc(SCC(=O)Nc2ccccc2)n1CCc1ccccc1`, 0.44% (inactive); in that of `O=Cc1ccc(-c2ccc(F)cc2)o1`, 12.4% (inactive).
With `N#Cc1cn(CC(=O)N2CCCc3ccccc32)c2ccccc12` the figure was 9.27% (inactive).
Consider `CC(=O)CC(c1ccc([N+](=O)[O-])cc1)c1c(O)c2ccccc2oc1=O` (configuration not stated), for which the inhibition was 0.61% (inactive).
`O=C(Nc1cccc(-c2cn3cccnc3n2)c1)c1ccc(Br)o1`: the inhibition is 2.48% (inactive).
On to `Cc1ccc(Cl)cc1NC(=O)COC(=O)C1CC1`, for which the inhibition is -9.09% (inactive).
Consider `C#CCN1C(=O)S/C(=C/c2cc(C)n(CC)c2C)C1=O`, for which the inhibition is 9.33% (inactive).
Regarding `COC(=O)CN1C(=O)C2(C(C#N)=C(N)Oc3c2c(C)nn3-c2ccccc2)c2ccccc21` (configuration not stated), the inhibition is 4.95% (inactive).
Consider `O=C(N/N=C(/CC(=O)c1cccs1)C(F)(F)F)c1ccc(O)cc1`, for which the inhibition was 30.4% (inactive).
With `Cc1cccc(NC(=O)CN2C(=O)S/C(=C\c3ccc(O)c([N+](=O)[O-])c3)C2=O)c1` the figure was 22.4% (inactive).
